Arbovirus anti: antivirals against arbovirus infection, primary screen, cell-based, full library, 10K replicate subset. arbovirus infection cell-based antiviral screen. inhibition, % at 10 µM. actives 0.37% (n = 200,000); in the data active means inhibition above about 30%
HMGR II inh: inhibitors of E. faecalis class II HMGR, primary screen, biochemical, Enterococcus faecalis. HMG-CoA reductase (Enterococcus faecalis, mvaE). purified E. faecalis HMGR, NADPH absorbance 340 nm kinetic. inhibition, % at 10 µM. actives 0.41% (n = 190,000). AID 1066, 2008;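 active means inhibition above a set limit, the median over all tested compounds plus 3 SD, cut at about 9.5% in these data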;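 further: enzyme runs in reverse so mevalonate oxidation gives rising NADPH absorbance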
Hsp70 act: Hsp70 transcriptional activators, primary screen, cell-based, HeLa, Hsp70 promoter luciferase, luminescence, 10 µM. HeLa Hsp70 promoter luciferase reporter; scaled: vehicle 0, proteasome-inhibitor control 100%. activation, % at 10 µM. actives 0.04% (n = 200,000). AID 1203, 2008;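 active means activation above the mean across all tested compounds plus 3 SD, cutoff set per campaign, cut at about 5.5% in these data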
Wee1 degr inh: Wee1 degradation inhibitors, primary screen, cell-based, HeLa, Wee1K328M-luciferase, luminescence; actives 1.2% (n = 220,000); HeLa Luc-Wee1K328M stability; 100% = proteasome inhibitor MG132 effect; reporter increase, % at 5 µM; AID 1321, 2008;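 active means activation above the mean of all tested compounds plus 3 SD, set per screening run, cut at about 8.8% in these data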;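 further: cells exposed to compound for 20 h before luminescence read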
Target sequence (P30291 whole entry K328M): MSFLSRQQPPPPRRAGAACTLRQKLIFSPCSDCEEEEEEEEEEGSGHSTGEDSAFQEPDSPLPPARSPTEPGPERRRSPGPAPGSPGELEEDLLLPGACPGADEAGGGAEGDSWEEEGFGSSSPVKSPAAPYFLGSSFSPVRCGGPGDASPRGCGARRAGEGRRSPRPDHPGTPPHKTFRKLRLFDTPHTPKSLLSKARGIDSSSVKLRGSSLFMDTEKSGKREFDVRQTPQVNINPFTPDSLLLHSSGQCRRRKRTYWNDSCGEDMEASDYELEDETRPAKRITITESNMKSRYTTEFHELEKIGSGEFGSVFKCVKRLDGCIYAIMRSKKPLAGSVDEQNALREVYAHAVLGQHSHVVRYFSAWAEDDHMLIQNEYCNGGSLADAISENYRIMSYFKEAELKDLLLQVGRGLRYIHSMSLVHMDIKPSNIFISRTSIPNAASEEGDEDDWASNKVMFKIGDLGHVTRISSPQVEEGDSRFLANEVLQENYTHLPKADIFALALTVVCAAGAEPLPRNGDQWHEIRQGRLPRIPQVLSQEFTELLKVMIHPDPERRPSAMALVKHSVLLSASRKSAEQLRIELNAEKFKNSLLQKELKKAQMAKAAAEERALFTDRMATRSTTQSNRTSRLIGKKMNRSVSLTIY
PKD1 inh: inhibitors of human PKD1 kinase, biochemical, fluorescence polarization; Serine/threonine-protein kinase D1 (Homo sapiens), Q15139; PKD1 kinase fluorescence polarization assay; inhibition, % (test concentration not listed); actives 0.056% (n = 200,000); AID 797, 2007; in the data active means inhibition above about 50%
Numbers stand for hits; i = inactive; nt = not tested or not shown. Shown are actives, neighbours in structure and some others; about 2% of the full set was active somewhere.

SMILES | Arbovirus anti | HMGR II inh | Hsp70 act | Wee1 degr inh | PKD1 inh
COc1ccc(CCNC(=O)CCc2ccc(S(=O)(=O)NCC(C)C)cc2)cc1 | i | i | i | i | i
O=C(Oc1cccc2c(O)cccc12)c1ccccc1 | i | i | i | i | i
Clc1ccc(OCc2cn3ccccc3n2)c2ncccc12 | i | i | i | 9.9 | i
CCc1ccc(NC(=O)CSCc2ccc(C(=O)O)cc2)cc1 | i | 20.9 | i | i | i
COc1cc(C(=O)Nc2cccc(-c3nnc(-c4ccco4)o3)c2)ccc1OC(C)=O | i | i | i | i | i
COc1c(Cl)cc(C(=O)Nc2ccccc2C(=O)O)cc1Cl | 62 | i | i | i | i
CN1CCN(S(=O)(=O)c2ccc(NCc3ccc4c(c3)OCO4)nc2)CC1 | nt | nt | nt | i | nt
COc1ccccc1NC(=O)Cc1noc(CSc2n[nH]c(N)n2)n1 | i | i | i | i | i
CCOc1ccc(CN2CCN(Cc3cc4ccccc4[nH]3)CC2CCO)cc1 (configuration not stated) | i | 13.8 | i | i | i
COc1ccc(-c2cc(C(F)(F)F)n3nc(C(=O)N4CCCCC4)cc3n2)cc1 | i | i | i | i | i
Cc1cccc(C(=O)N2CCN(Cc3ccc4c(c3)OCO4)CC2)c1 | i | i | i | 9.3 | i
CC1=C(C(=O)OCC2CCCO2)C(c2ccc(O)cc2)NC(=O)N1 (configuration not stated) | i | i | i | i | i
COc1ccc(N(C(C)C(=O)Nc2cccnc2)S(C)(=O)=O)cc1 (configuration not stated) | i | i | i | i | i
Cc1ccc(NC(=O)c2sc3nc(CCl)[nH]c(=O)c3c2C)c(C)c1 | i | i | i | 16 | i
CC(C)n1cc(CN2CCCC(CO)(Cc3cccc(Cl)c3)C2)cn1 (configuration not stated) | i | i | i | 10 | i
Cc1cc(NC(=O)c2ccccc2Cl)no1 | i | i | i | i | i
OC(CNC1CCCC1)COCCOc1ccc(Br)cc1 (configuration not stated) | nt | nt | nt | i | nt
CC1=CC2=NC(=O)/C(=C/c3cccs3)C(=N)N2O1 | nt | nt | nt | i | nt
O=[n+]1cc(-c2ccc(Cl)cc2)n([O-])c2c1CCC2 | nt | nt | nt | i | nt
O=C(c1cc(-c2ccccc2O)on1)N1CCc2ccccc2C1 | 33 | i | i | i | i
CCn1ccnc1[C@@H]1C[C@H]2CN(Cc3cccc(Cl)c3)C(=O)[C@]23CCCN13 | i | i | i | i | i
CC12CCC(=O)N1C(C(=O)OCC(=O)Nc1sccc1C#N)CS2 (configuration not stated) | i | i | i | i | i
Cc1cc(C)cc(N(CCC#N)C(=O)CSC2=Nc3ccccc3C3CC=NN23)c1 (configuration not stated) | i | i | i | 9.9 | i
COc1ccc(N2C(=O)CS/C2=C\[N+](=O)[O-])cc1 | i | 15.0 | i | i | i
Cc1ccc(-c2nc3cc(NC(=O)C(C)C)ccc3o2)cc1 | i | i | i | 25 | i
SMILES | Arbovirus anti | HMGR II inh | Hsp70 act | Wee1 degr inh | PKD1 inh
CCOc1ccc(S(=O)(=O)N2CCCC2)cc1 | i | i | i | i | i
Cc1nc2c(C)cccn2c1/C(O)=C1\C(=O)C(=O)N(CCN(C)C)C1c1ccccc1 (configuration not stated) | nt | nt | nt | i | nt
Oc1ccccc1CN1CCCN(Cc2ccccc2O)C1 | 69.9 | i | i | i | i
O=C(O)c1cc(N/N=C2/CC(c3ccccc3)Oc3ccccc32)ccc1Cl (configuration not stated) | 32 | i | i | i | i
COc1ccc(NC(=O)Cn2cccc2)cc1Cl | i | 11 | i | i | i
COc1ccc(Nc2cc(C(=O)NCc3ccco3)c3ccccc3n2)cc1 | i | i | i | 11 | i
CC(=C/C(=O)O)/C=C/c1ccc([N+](=O)[O-])cc1 | i | i | i | 11 | i
O=C(NCCNC1CCC(c2ccccc2)CC1)c1cccs1 (configuration not stated) | i | i | i | i | i
Cc1cc(NCCCN2CCOCC2)n2ncc(-c3ccccc3)c2n1 | i | i | i | 11 | i
Cn1c(O)c(/C=C2\C=NN=C2c2ccccc2)sc1=S | nt | nt | nt | 9.6 | nt
CN(Cc1cc2ccccc2[nH]c1=O)S(=O)(=O)c1ccccc1 | i | i | i | i | i
COc1ccc(C(=O)COC(=O)C(CCSC)NS(=O)(=O)c2ccc(Cl)cc2)cc1 (configuration not stated) | i | i | i | i | i
Cc1ccc(Nc2ncnc3c2oc2ccccc23)cc1 | i | i | i | i | i
COc1c(F)c(F)c(C(=O)Nc2ccc(-c3nc4ccccc4[nH]3)cc2)c(F)c1F | i | i | i | 10.0 | i
O=C(CSC1=Nc2ccccc2C2CC=NN12)Nc1ccc2c(c1)OCO2 (configuration not stated) | i | i | i | i | i
Cc1ccc(-c2nc(-c3ccccn3)sc2CC(=O)O)cc1 | nt | nt | nt | i | nt
Cc1cnc(NC(=O)c2ccc(-c3nc4ccccc4s3)o2)s1 | 51 | i | i | i | i
CC(C)(C)C(=O)N1CCC[C@H]1C(O)(c1ccccc1)c1ccccc1 | i | 14 | i | i | i
CCOC(=O)c1c(NC(=O)CSc2ncn[nH]2)sc(C)c1C | 45 | i | i | i | i
COc1cccc(CNC(=O)C2CCN(Cc3cnn(-c4ccccc4)c3-n3cccc3)CC2)c1 | i | i | i | 8.9 | i
C/C(=N/Nc1ccc(C(=O)O)cc1)c1ccc(O)c(O)c1O | i | 11 | i | i | i
O=C(NCc1ccccn1)C1CCN(Cc2cnn(-c3ccccc3)c2-n2cccc2)CC1 | i | i | i | i | i
COCCNC(=O)Cn1cnc([N+](=O)[O-])n1 | i | i | i | 9.6 | i
CSC1=NSC2=NC(=O)/C(=C/c3coc4ccccc4c3=O)C(=N)N12 | i | i | i | i | i
CCN(CC)S(=O)(=O)c1ccc(N2CCOCC2)c(NC(=O)c2cc([N+](=O)[O-])ccc2Cl)c1 | i | i | i | i | i
SMILES | Arbovirus anti | HMGR II inh | Hsp70 act | Wee1 degr inh | PKD1 inh
COc1ccc(Nc2ncnc3c2oc2ccccc23)cc1 | i | i | i | 10 | i
CCOc1ccccc1N1CC(C(=O)Nc2ccc3c(c2)OCCO3)CC1=O (configuration not stated) | i | 12 | i | i | i
CCCN(Cc1ccccc1)C(=S)NC(=O)c1ccccc1[N+](=O)[O-] | i | i | i | i | i
COc1ccc(C(=O)c2nccc3ccccc23)cc1 | i | i | i | 10 | i
Cn1cc(C(=O)c2ccc(Cl)cc2Cl)cc1C(=O)N/N=C(\N)COc1ccc(Cl)cc1Cl | i | i | i | i | i
COC(=O)c1sccc1NC(=O)COc1cccc(C)c1 | nt | nt | nt | i | nt
Cc1csc(NC(=O)C2CCN(S(=O)(=O)c3ccccc3F)CC2)n1 | i | i | i | i | i
COc1ccc(C2C=C(c3ccc(Br)s3)Nc3ncnn32)cc1OC (configuration not stated) | 90 | i | i | i | i
C=CCc1cccc2cc(C(=O)Nc3ccccc3C(=O)O)c(=O)oc12 | 32 | i | i | i | i
COc1ccc(Nc2nc3ccccc3c(=O)s2)c(OC)c1 | i | i | i | i | i
CC(C)NC(=O)CSc1nc2ccccc2n1CC(=O)N(C(C)C)C(C)C | i | 23 | i | i | i

High-throughput results as filed in PubChem BioAssay.
